Measurements as given in the supplement of paper PMC10849652.
About 8,800 targets were measured; listed, in parts, are those with a hit and a random draw of the rest. About 0.5% of all pairs of compound and target were hits.

Legend:
Assay in all cases: log2 fold change, soluble protein after heating vs DMSO (PISA); higher = thermal stabilisation; K562 lysate, 10 uM; active = over 0.2 and 3.5 SD of the protein, either way, in both replicates (recomputed)
[1] = compound: CS(=O)(=O)CCNCc1ccc(-c2ccc3ncnc(Nc4ccc(OCc5cccc(F)c5)c(Cl)c4)c3c2)o1 [lapatinib]
Summary of the method: (§1)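 Soluble protein was defined as the supernatant remaining after 21,000xg for 90 min, following pooling of heated aliquots and adjustment to 0.5% NP-40 at 4°C. Before that, crude K562 extract at 1 mg/mL protein in PBS pH 7.4 with 1 mM MgCl2 was treated with 10 μM compound for 30 min and heated for 3 min across 48°C-58°C. Quantification used TMTpro 16plex LC-MS/MS with channel sums equalised, and values are log-two fold changes in thermal stability relative to solvent controls from duplicates.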

[2] = compound: CS(=O)(=O)N1CCN(Cc2cc3nc(-c4cccc5[nH]ncc45)nc(N4CCOCC4)c3s2)CC1 [pictilisib]
Summary of the method: as §1

[3] = compound: C[C@@H](Oc1cc(-c2cnn(C3CCNCC3)c2)cnc1N)c1c(Cl)ccc(F)c1Cl [crizotinib]
Summary of the method: as §1

[4] = compound: C[C@H](C1=CC=C(C=C1)C(=O)NC2=C3C=CNC3=NC=C2)N
Summary of the method: as §1

[5] = compound: C[C@H](Nc1ncnc2nc[nH]c12)c1cc2cccc(Cl)c2c(=O)n1-c1ccccc1 [duvelisib]
Summary of the method: as §1

[6] = compound: Cc1cc(Nc2cc(CN3CCOCC3)c3nc(C)c(Cc4ccc(Cl)cc4F)n3n2)n[nH]1 [gandotinib]
Summary of the method: as §1

[7] = compound: Cc1cc(Nc2cc(N3CCN(C)CC3)nc(Sc3ccc(NC(=O)C4CC4)cc3)n2)n[nH]1 [tozasertib]
Summary of the method: as §1

[8] = compound: Cc1ccc(-n2nc(C(C)(C)C)cc2NC(=O)Nc2ccc(OCCN3CCOCC3)c3ccccc23)cc1 [doramapimod]
Summary of the method: as §1

[9] = compound: Cc1ccc(NC(=O)c2ccc(CN3CC[C@H](N(C)C)C3)c(C(F)(F)F)c2)cc1Nc1nccc(-c2cncnc2)n1 [bafetinib]
Summary of the method: as §1

[10] = compound: Cc1cccc(CC(=O)N2CCc3c2ccc(-c2cn(C)c4ncnc(N)c24)c3F)n1
Summary of the method: as §1

Measured: log2 fold change

TOPBP1 (UniProt Q92547)
inactive: [1] 0.095 | [2] -0.037 | [3] 0.023 | [4] 0.206 | [5] -0.03 | [6] -0.048 | [7] -0.066 | [8] 0.056 | [9] -0.076 | [10] -0.017

TMEM70 (UniProt Q9BUB7)
Chain of UniProt Q9BUB7 (Q9BUB7 whole entry, looked up): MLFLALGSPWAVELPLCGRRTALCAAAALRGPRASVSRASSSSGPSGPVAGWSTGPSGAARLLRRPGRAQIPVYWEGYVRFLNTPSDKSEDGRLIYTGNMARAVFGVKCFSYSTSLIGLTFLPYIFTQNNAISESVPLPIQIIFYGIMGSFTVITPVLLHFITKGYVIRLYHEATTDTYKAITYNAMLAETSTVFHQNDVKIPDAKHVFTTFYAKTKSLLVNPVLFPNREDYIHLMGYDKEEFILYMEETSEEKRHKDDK
active: [4] -0.304
inactive: [1] -0.002 | [2] -0.012 | [3] -0.082 | [5] 0.011 | [6] 0.057 | [7] -0.014 | [8] 0.092 | [9] -0.038 | [10] 0.138

TTC12 isoform 2 (UniProt Q9H892)
Chain of UniProt Q9H892 (Q9H892 whole entry, looked up): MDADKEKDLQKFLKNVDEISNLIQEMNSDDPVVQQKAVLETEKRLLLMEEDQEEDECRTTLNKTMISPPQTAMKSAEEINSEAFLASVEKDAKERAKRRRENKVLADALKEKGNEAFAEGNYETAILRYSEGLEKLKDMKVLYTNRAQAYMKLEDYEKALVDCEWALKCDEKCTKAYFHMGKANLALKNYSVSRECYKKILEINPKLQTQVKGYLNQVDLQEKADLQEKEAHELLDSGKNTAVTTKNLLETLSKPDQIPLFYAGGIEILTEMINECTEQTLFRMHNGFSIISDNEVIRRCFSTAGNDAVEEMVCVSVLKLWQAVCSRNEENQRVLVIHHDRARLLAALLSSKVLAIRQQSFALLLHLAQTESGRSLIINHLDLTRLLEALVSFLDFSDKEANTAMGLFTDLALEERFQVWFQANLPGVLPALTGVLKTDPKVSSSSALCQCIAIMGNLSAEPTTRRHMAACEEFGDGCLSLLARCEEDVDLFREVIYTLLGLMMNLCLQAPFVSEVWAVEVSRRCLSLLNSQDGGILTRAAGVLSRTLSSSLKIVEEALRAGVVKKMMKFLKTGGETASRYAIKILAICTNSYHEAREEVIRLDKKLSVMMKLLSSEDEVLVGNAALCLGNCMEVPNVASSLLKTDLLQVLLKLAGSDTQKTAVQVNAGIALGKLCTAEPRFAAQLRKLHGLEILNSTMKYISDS
inactive: [1] -0.053 | [2] -0.153 | [3] -0.068 | [4] -0.416 | [5] 0.143 | [6] 0.031 | [7] 0.092 | [8] 0.022 | [9] -0.14
active: [10] 0.445

TUT4 (UniProt Q5TAX3)
Chain of UniProt Q5TAX3 (Q5TAX3 whole entry, looked up): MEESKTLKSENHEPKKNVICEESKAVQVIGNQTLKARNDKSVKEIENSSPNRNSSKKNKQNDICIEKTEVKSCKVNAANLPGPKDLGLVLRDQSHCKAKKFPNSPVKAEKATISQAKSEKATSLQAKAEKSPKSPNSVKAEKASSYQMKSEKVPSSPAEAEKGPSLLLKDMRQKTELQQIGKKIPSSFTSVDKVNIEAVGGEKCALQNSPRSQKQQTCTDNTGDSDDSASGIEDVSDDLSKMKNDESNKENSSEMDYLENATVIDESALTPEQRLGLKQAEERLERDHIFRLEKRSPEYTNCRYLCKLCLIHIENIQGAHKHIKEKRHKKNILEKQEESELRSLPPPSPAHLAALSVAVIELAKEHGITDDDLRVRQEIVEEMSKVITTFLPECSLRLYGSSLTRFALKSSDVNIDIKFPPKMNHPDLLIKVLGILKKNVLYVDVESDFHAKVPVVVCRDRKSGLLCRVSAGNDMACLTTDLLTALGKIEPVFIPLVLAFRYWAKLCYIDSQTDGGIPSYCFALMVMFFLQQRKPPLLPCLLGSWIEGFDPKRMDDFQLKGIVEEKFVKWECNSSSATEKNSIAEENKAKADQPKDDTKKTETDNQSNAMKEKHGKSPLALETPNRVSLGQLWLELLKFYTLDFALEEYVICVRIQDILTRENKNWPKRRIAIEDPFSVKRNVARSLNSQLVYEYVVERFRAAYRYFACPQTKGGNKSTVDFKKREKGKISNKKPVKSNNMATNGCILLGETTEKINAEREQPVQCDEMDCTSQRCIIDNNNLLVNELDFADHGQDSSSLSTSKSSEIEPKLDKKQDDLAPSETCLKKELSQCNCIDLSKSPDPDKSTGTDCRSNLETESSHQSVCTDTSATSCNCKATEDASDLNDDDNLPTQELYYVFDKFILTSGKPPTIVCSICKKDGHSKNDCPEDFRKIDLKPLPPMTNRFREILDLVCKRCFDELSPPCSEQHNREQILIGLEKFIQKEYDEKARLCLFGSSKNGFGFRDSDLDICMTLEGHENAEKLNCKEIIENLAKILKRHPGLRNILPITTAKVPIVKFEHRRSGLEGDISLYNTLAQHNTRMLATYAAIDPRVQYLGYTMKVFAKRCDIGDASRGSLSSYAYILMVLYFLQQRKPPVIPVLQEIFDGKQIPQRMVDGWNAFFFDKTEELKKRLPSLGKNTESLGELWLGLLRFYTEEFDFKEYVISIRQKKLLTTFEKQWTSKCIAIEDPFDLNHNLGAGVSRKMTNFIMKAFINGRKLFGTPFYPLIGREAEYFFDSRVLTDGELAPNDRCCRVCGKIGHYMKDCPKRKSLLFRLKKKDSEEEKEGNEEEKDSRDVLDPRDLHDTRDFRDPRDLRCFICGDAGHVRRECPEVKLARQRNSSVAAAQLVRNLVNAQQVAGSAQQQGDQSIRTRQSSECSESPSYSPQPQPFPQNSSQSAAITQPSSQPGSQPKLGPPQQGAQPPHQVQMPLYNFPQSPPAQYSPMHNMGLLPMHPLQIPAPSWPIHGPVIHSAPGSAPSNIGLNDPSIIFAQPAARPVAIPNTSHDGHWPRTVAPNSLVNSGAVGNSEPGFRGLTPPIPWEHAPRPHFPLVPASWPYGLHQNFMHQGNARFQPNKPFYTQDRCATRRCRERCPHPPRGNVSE
inactive: [1] -0.003 | [2] -0.041 | [3] 0 | [4] -0.064 | [5] 0.006 | [6] -0.001 | [7] 0.047 | [8] -0.023 | [9] -0.039 | [10] 0.15

TTC5 (UniProt Q8N0Z6)
Chain of UniProt Q8N0Z6 (Q8N0Z6 whole entry, looked up): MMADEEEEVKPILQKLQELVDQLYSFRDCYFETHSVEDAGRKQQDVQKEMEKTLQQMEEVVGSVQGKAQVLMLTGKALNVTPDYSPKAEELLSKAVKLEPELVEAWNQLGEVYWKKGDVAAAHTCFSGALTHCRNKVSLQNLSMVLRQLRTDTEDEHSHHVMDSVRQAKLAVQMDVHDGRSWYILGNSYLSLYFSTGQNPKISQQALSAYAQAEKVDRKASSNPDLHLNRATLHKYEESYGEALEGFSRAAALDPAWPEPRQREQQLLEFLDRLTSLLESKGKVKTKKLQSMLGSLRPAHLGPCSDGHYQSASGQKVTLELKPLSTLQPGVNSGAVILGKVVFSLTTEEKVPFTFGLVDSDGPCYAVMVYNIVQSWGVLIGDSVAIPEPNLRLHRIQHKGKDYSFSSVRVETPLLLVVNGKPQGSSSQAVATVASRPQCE
inactive: [1] 0.039 | [2] -0.021 | [3] -0.053 | [4] -0.064 | [5] 0.032 | [6] -0.048 | [7] 0.076 | [8] 0.007 | [9] -0.052 | [10] 0.04

TRADD (UniProt Q15628)
Chain of UniProt Q15628 (Q15628 whole entry, looked up): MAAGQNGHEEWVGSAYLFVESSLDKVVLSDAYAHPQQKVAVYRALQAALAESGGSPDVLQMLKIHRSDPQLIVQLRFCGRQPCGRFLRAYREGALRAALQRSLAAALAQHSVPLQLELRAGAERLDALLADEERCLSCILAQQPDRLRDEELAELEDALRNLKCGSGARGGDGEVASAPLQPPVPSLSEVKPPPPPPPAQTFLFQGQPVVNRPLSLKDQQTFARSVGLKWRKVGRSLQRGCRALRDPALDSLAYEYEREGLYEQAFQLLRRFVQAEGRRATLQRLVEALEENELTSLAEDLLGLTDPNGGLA
inactive: [1] -0.015 | [2] -0.011 | [3] -0.003 | [4] -0.022 | [5] -0.081 | [6] -0.03 | [7] -0.011 | [8] -0.022 | [9] -0.034 | [10] 0.035

TBC1D8B (UniProt Q0IIM8)
inactive: [1] 0 | [2] -0.072 | [3] 0.013 | [4] -0.229 | [5] 0.007 | [6] 0.176 | [7] -0.011 | [8] 0.014 | [9] 0.03 | [10] 0.097

TIAL1 isoform 2 (UniProt Q01085)
Chain of UniProt Q01085 (Q01085 whole entry, looked up): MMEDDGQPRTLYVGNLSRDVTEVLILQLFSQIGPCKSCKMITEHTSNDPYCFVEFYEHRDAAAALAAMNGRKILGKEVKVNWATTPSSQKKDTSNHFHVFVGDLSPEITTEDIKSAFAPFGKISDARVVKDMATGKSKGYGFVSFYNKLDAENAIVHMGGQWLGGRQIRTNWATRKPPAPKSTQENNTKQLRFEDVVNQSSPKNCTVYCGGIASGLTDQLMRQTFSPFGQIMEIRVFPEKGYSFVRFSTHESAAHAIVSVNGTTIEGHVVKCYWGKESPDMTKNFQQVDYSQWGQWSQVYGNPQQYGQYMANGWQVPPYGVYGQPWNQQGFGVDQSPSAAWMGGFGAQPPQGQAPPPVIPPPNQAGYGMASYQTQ
inactive: [1] -0.013 | [2] -0.063 | [3] 0.038 | [4] -0.024 | [5] -0.014 | [6] 0.054 | [7] 0.011 | [8] 0.007 | [9] 0 | [10] 0.001

TECR (UniProt Q9NZ01)
Chain of UniProt Q9NZ01 (Q9NZ01 whole entry, looked up): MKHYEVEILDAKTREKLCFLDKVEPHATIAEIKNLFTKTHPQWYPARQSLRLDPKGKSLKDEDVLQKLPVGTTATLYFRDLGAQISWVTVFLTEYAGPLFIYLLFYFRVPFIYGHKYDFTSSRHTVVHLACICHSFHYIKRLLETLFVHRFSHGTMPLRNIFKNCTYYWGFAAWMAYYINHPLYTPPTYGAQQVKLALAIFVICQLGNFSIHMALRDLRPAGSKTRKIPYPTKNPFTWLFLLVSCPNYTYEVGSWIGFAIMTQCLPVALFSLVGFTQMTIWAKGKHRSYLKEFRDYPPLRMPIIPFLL
inactive: [1] -0.082 | [2] -0.032 | [3] -0.138 | [4] 0.011 | [5] -0.056 | [7] 0.056 | [8] -0.045 | [9] -0.049 | [10] 0.015
active: [6] -0.448

TRIM44 (UniProt Q96DX7)
inactive: [2] -0.11 | [3] -0.018 | [4] 0.04 | [5] 0.007 | [6] 0.01 | [7] -0.04 | [8] 0.013 | [9] 0.031 | [10] -0.075
active: [1] -0.242

TELO2 (UniProt Q9Y4R8)
Chain of UniProt Q9Y4R8 (Q9Y4R8 whole entry, looked up): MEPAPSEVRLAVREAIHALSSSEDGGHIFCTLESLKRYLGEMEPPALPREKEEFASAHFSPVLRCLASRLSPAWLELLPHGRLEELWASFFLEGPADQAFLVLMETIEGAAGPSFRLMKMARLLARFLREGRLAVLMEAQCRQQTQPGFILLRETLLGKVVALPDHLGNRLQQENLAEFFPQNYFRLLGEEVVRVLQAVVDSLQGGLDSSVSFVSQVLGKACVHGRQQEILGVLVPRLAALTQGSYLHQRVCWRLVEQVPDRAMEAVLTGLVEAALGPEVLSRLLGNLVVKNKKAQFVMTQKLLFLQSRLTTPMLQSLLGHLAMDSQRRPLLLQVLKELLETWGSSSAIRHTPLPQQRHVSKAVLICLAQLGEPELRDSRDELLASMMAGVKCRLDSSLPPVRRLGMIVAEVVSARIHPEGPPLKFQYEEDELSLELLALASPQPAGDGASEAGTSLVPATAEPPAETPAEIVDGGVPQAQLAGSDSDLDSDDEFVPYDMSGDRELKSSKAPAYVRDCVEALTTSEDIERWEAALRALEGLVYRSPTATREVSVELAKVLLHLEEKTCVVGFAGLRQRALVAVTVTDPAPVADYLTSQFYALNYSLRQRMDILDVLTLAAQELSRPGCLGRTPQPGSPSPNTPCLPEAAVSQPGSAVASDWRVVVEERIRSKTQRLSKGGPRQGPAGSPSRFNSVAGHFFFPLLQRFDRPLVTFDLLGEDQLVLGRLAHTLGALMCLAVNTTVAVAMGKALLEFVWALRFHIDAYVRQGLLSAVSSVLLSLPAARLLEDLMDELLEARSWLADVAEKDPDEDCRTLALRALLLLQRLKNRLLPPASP
inactive: [1] -0.016 | [2] -0.01 | [3] -0.053 | [4] -0.038 | [5] -0.015 | [6] -0.087 | [7] -0.012 | [8] 0.037 | [9] -0.054 | [10] 0.056

TRIP12 isoform 2 (UniProt Q14669)
inactive: [1] -0.109 | [2] 0.016 | [3] -0.029 | [4] -0.012 | [5] 0.05 | [6] -0.042 | [7] 0.024 | [8] -0.006 | [9] -0.06 | [10] 0.06

TTF2 (UniProt Q9UNY4)
inactive: [1] 0.028 | [2] -0.048 | [3] -0.104 | [4] -0.052 | [5] 0 | [6] 0 | [7] 0.019 | [8] 0.053 | [9] -0.02 | [10] 0.102

TBL3 (UniProt Q12788)
inactive: [1] -0.022 | [2] -0.027 | [3] -0.017 | [4] -0.028 | [5] -0.009 | [6] -0.05 | [7] -0.008 | [8] -0.024 | [9] -0.019 | [10] 0.04
